# Measured values published in PubChem BioAssay (NCATS).
# “And” between values parts separate entries of the source, which are not always exact repeats. Identical values can stand only once. Records with an inconclusive call do not appear. Entries that show only a call come without a potency. A structure can be active in one record and inactive in another. The source made the active and inactive calls. Unless noted, calls come from the whole dose curve; as a rule, active = well fitted curve in the direction sought with a large enough effect; inconclusive = small, poorly fitted or top-dose-only effect, or another doubt; inactive = no such curve, though single readings can be large; an effect the other way counts as inactive or inconclusive.
# How the values were obtained:
# [1] = qHTS Assay for Identification of Small Molecule Agonists for Hypoxia Response Element Signaling Pathway (AID 914; active = well fitted activation curve with a large enough effect in the signal ratio, with a control signal flat, not every such curve was filed as active; the % refers to the signal ratio); conditions: ME-180 HRE-bla reporter, beta-lactamase ratio, CoCl2, 17 h; activation: stronger effect = higher value
# Summary of the method: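 ME-180 cells carrying an HRE-driven beta-lactamase reporter were treated with compounds in a titration series plus an EC50 level of CoCl2 for 17 h at 37 degrees Celsius; CCF4 readout as the 460nm/530nm ratio gave AC50 values.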
# [2] = biological target: Muscarinic acetylcholine receptor M1 (Rattus norvegicus) (UniProt P08482); assay: qHTS Assay for Antagonists of Acetylcholine Muscarinic M1 Receptor: Kinetic Measurement of Intracellular Calcium Response (AID 943); note: nearly all actives have a fitted effect of over 75% in size; note: potency is the fitted concentration of half-maximal effect
# Summary of the method: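 Rat M1-CHO cells, 2000/well, overnight → Fluo-4 no-wash dye with probenecid, 1 h 37C → compound 10 min, room temp → basal read 6 s → carbachol EC80 (100 nM) → 4 min kinetic read; peak/basal.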
# [3] = biological target: Muscarinic acetylcholine receptor M1 (Rattus norvegicus) (UniProt P08482); assay: qHTS Assay for Antagonists of Acetylcholine Muscarinic M1 Receptor: Measurement of IP-One Response (AID 944); note: nearly all actives have a fitted effect of over 75% in size; note: potency is the fitted concentration of half-maximal effect
# Summary of the method: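 M1-CHO (rat), 2000 cells/well, overnight recovery; cpd 10 min; carbachol EC80 (200 nM), 30 min, HEPES buffer + 50 mM LiCl pH 7.4; IP-One HTRF, Ex 337, Em 620/665 nm.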
# [4] = biological target: Alpha-galactosidase (Coffea arabica) (UniProt Q42656); assay: Counterscreen for Glucocerebrosidase Inhibitors: qHTS Assay for Coffee Bean alpha-Galactosidase at pH 4.5 (AID 957); note: series mostly up to about 77 µM
# Summary of the method: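 Coffee bean alpha-galactosidase 2 nM, substrate 4-MU-alpha-Gal 80 uM, pH 4.5 citrate/Tween-20, 20 min RT. Cpd titration 0.7 nM–77 uM. Stop pH 10, fluorescence 365/440 nm; Hill-equation AC50.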
# [5] = biological target: Alpha-galactosidase (Coffea arabica) (UniProt Q42656); assay: Counterscreen for Glucocerebrosidase Inhibitors: qHTS Assay for Coffee Bean alpha-Galactosidase at pH 5.9 (AID 998)
# Summary of the method: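 Green coffee bean enzyme (2 nM final) was incubated with compounds (0.7 nM–77 uM) and 4-methylumbelliferyl alpha-D-galactopyranoside (80 uM) in citrate buffer pH 5.9, 20 min at room temperature. High-pH stop; fluorescence 365/440 nm; AC50 from Hill fits.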
# [6] = biological target: Cytochrome P450 2C9 (Homo sapiens) (UniProt P11712); assay: qHTS Assay for Inhibitors and Substrates of Cytochrome P450 2C9 (AID 883); note: nearly all actives have a fitted effect of over 60% in size; note: potency is the fitted concentration of half-maximal effect
# Summary of the method: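 A luminogenic readout tracked human CYP2C9 (10nM) converting deoxyluciferin (100uM, at KM) in 25mM KPO4 during 60 min at 37C with regenerated NADPH. Values normalized to 57uM sulphaphenazole as complete inhibition.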
# [7] = biological target: Cytochrome P450 2C19 (Homo sapiens) (UniProt P33261); assay: qHTS Assay for Inhibitors and Substrates of Cytochrome P450 2C19 (AID 899); note: nearly all actives have a fitted effect of over 60% in size; note: potency is the fitted concentration of half-maximal effect
# Summary of the method: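 NADPH-dependent conversion of Luciferin-H EGE (10uM, at KM) by 5nM enzyme in 50mM KPO4, 60 min at 37C following 10 min compound preincubation. Stopped with luciferin detection buffer; luminescence read after 20 min.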
# [8] = biological target: Cytochrome P450 3A4 (Homo sapiens) (UniProt P08684); assay: qHTS Assay for Inhibitors and Substrates of Cytochrome P450 3A4 (AID 884); note: nearly all actives have a fitted effect of over 50% in size; note: potency is the fitted concentration of half-maximal effect
# Summary of the method: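 20 nM human CYP3A4 with 25 uM Luciferin-PPXE (at KM) in 200 mM KPO4, preincubated 10 min with compound; NADPH regeneration started a 60 min RT reaction. Luciferin detected by luminescence, normalized to 57 uM ketoconazole as full inhibition.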
# [9] = qHTS Assay for Identification of Small Molecule Antagonists for NFkB Signaling Pathway (AID 895; active = well fitted inhibition curve with a large enough effect in the signal ratio, with a control signal flat, not every such curve was filed as active; the % refers to the signal ratio)
# Summary of the method: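 NFkB-bla ME-180 cervical carcinoma cells with beta-lactamase reporter under NFkB response element; compounds added, then TNF alpha at 10 pM final (EC50), 5 h at 37 C. LiveBLAzer substrate 2 h, room temperature; emission 460/530 nm at 405 nm excitation.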
# [10] = Confirmation and Secondary Assay for Modulators of Hemoglobin Beta Chain Splicing at IVS2 654 locus (AID 910);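 note: per-well total GFP intensity by laser scanning cytometry after 2-day treatment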
# Summary of the method: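 HeLa cells stably carrying EGFP interrupted by mutant beta-globin IVS2-654 intron (CMV-driven) were treated with compound for 2 days at 37C; corrected splicing was scored as total peak GFP intensity per well (488 nm excitation, 500-520 nm emission).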
# [11] = Confirmation and Secondary Assay for Modulators of Hemoglobin Beta Chain Splicing at IVS2 705 locus (AID 930);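 note: HeLa cells stably expressing the EGFP-705 splicing reporter; series mostly up to about 46 µM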
# Summary of the method: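 HeLa cells stably carrying EGFP interrupted by mutant beta-globin IVS2-705 intron (CMV-driven) were seeded at 500 cells/well, treated next day with compound for 2 days at 37C; corrected splicing restores EGFP, read as total peak GFP intensity per well.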
# [12] = biological target: DNA repair nuclease/redox regulator APEX1 (Homo sapiens) (UniProt P27695); assay: qHTS Validation Assay for Inhibitors of the Human Apurinic/apyrimidinic Endonuclease 1 (APE1) (AID 1705;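 note: TAMRA fluorescence gain over two minutes as APE1 cuts a quenched THF abasic duplex; series mostly up to about 57 µM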)
# Summary of the method: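 Activity read as rising fluorescence (598 nm emission, 525 nm excitation) from incision of a TAMRA/BHQ-2 duplex carrying a THF abasic site (50 nM). Compound and enzyme sat 15 min at RT before substrate start; signal change between first and third 60-s reads.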
# [13] = Counterscreen for APE1 Inhibitors: Fluorescent Dye Displacement Validation Assay (AID 1707)
# Summary of the method: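 Thiazole Orange displacement from dsDNA: 250 nM ThO with 50 nM TAMRA-labelled abasic-site (tetrahydrofuran) duplex in 50 mM Tris-HCl pH7.5, 50mM NaCl, 2 mM MgCl2, 0.01% Tween-20. Loss of endpoint fluorescence (ex 480 nm, em 540 nm) flags DNA binders.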
# [14] = qHTS for differential inhibitors of proliferation of Plasmodium falciparum line Dd2 (AID 1882); conditions: Potency: Plasmodium falciparum Dd2 proliferation inhibition; note: series mostly up to about 29 µM; nearly all actives have a fitted effect of over 65% in size
# Summary of the method: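 Dd2-infected erythrocytes (0.3% parasitemia, 2.5% hematocrit final) incubated with compound 72 h at 37 C, 5% CO2; lysed with saponin/Triton buffer containing SYBR Green I, incubated overnight in the dark, then read by fluorescence (485/535 nm). Normalized to 0.29 uM artemisinin and DMSO.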
# [15] = qHTS for differential inhibitors of proliferation of Plasmodium falciparum line W2 (AID 1883); conditions: Potency: Plasmodium falciparum W2 proliferation inhibition;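 note: potency is the fitted concentration of half-maximal effect; parasites grown with compound for 72 h before lysis and staining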
# [16] = biological target: Ferritin light chain (Equus caballus) (UniProt P02791); assay: qHTS Validation Assay for Identification of Novel General Anesthetics (AID 2323); note: series mostly up to about 77 µM
# Summary of the method: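 Competitive displacement of the profluorescent anesthetic 1-AMA (50% saturated, PBS) from 10 uM apoferritin, 10 min, room temperature. Activity is normalized 380/535 nm fluorescence; concentration-response fitted with a four-parameter Hill equation.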
# [17] = biological target: ATP-dependent DNA helicase Q1 (Homo sapiens) (UniProt P46063); assay: qHTS Validation Assay for Inhibitors of RecQ-Like Dna Helicase 1 (RECQ1) (AID 2353)
# Summary of the method: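 50 nM RECQ1T1 preincubated 15 min with compound in Tris pH 8.0 buffer with MgCl2, DTT, Tween-20 and 2.5 ug/ml poly(dI-dC); started with 200 nM TAMRA/BHQ-2 forked duplex and 2 mM ATP. Unwinding read as fluorescence (525/598 nm), two reads 2 h apart.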
# [18] = Validation screen for inhibitors of Lassa infection (AID 463096; calls by dose curve; note: potency is the fitted concentration of half-maximal effect)
# [19] = biological target: Transient receptor potential cation channel subfamily V member 1 (Homo sapiens) (UniProt Q8NER1); assay: HTS Assay for Compounds that Act as Enhancers of the Vanilloid Receptor 1 (AID 488979)
# Summary of the method: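 TRPV1-expressing cells loaded with Fluo-8 calcium dye; compounds added and calcium influx read kinetically for 3 min (agonist phase), then capsaicin at EC20 added and read 2 min more for enhancement. Fluorescence ex 480/em 520 nm.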
# [20] = biological target: Thyrotropin-releasing hormone receptor (Homo sapiens) (UniProt P34981); assay: qHTS for Small Molecule Agonists and Allosteric Enhancers of Human TRH Receptor: Validation Screen for Agonists (AID 493127;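 active = calcium activation more than 3 SD above the typical response in the agonist read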;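 note: intracellular calcium rise by fluo-8 fluorescence before TRH EC20 addition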); conditions: TRH receptor agonist cell assay; at 2 µM; stronger effect = higher value
# Summary of the method: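 Cells 2000/well, 10% FCS, 18 h 33.5C/5% CO2 → fluo-8 Ca dye, RT 30 min–1.5 h → FDSS baseline 10 × 1 s → compound added → 230 cycles (1 s/cycle) agonist mode. TRH controls.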
# Cytochrome P450 3A4 (Homo sapiens), sequence (P08684 whole entry, looked up): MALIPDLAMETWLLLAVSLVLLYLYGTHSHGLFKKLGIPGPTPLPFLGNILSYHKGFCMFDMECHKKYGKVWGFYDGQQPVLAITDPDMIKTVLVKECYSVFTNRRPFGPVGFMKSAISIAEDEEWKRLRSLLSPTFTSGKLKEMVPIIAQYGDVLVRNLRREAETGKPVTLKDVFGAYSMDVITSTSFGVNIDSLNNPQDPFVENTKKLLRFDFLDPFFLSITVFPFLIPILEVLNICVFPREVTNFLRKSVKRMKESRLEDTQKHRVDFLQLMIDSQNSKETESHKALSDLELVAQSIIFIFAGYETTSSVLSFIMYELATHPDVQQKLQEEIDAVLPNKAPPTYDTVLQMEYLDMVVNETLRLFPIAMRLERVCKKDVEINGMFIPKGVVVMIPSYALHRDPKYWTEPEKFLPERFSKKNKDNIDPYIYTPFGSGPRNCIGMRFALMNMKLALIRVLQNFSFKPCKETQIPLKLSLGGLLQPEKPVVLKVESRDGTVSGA
# Alpha-galactosidase (Coffea arabica), sequence (Q42656 whole entry, looked up): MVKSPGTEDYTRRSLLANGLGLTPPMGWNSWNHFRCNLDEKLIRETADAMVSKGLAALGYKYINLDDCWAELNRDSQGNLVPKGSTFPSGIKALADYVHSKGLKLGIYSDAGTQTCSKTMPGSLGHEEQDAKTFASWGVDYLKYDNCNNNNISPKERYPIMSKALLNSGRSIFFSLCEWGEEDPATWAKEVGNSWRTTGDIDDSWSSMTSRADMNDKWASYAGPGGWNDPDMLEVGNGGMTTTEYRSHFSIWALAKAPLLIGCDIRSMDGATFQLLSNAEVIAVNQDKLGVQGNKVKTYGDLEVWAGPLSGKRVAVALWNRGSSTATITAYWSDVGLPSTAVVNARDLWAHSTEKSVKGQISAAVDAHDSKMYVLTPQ
# Muscarinic acetylcholine receptor M1 (Rattus norvegicus), sequence (P08482 whole entry, looked up): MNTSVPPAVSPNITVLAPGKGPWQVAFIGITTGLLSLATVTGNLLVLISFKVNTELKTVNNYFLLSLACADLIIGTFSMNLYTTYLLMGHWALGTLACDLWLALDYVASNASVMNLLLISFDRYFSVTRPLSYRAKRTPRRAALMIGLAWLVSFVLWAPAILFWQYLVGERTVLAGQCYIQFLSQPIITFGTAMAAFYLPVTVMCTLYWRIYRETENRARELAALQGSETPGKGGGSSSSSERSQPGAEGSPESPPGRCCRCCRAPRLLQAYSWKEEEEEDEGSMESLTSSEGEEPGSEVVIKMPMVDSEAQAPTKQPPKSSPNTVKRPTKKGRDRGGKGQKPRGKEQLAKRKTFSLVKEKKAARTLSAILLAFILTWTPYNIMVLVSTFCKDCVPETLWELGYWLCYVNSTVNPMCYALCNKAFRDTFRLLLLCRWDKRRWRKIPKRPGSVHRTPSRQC
# Cytochrome P450 2C9 (Homo sapiens), sequence (P11712 whole entry, looked up): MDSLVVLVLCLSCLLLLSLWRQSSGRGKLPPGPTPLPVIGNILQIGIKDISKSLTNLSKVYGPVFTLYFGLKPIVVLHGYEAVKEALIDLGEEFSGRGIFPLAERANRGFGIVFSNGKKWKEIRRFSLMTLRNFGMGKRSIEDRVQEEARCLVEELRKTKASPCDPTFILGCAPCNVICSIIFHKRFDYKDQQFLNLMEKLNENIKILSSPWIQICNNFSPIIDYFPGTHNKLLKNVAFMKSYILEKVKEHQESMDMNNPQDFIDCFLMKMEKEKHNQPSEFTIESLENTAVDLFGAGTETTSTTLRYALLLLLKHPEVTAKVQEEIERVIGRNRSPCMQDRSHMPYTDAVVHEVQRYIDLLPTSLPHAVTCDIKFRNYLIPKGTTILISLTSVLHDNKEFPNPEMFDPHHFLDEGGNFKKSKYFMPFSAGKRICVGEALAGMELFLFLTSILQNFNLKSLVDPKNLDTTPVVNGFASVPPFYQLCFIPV
# Cytochrome P450 2C19 (Homo sapiens), sequence (P33261 whole entry, looked up): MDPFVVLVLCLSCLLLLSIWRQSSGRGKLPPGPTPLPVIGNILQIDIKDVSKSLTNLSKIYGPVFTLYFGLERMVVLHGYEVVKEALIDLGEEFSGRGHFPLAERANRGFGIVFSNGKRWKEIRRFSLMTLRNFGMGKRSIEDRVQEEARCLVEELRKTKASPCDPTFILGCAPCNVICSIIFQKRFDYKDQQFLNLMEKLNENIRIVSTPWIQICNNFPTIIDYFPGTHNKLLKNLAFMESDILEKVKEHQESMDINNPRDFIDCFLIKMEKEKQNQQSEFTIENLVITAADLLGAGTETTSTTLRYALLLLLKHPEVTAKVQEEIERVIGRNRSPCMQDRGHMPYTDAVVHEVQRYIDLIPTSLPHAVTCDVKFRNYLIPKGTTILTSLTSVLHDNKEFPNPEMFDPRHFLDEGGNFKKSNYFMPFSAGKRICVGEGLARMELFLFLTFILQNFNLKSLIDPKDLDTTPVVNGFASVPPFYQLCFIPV
# Ferritin light chain (Equus caballus), sequence (P02791 2-175 limits assumed): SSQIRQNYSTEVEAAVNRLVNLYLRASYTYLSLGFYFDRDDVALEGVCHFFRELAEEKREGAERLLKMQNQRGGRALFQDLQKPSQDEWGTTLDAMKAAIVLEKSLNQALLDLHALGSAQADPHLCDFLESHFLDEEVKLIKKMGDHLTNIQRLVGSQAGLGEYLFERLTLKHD
# DNA repair nuclease/redox regulator APEX1 (Homo sapiens), sequence (P27695 whole entry, looked up): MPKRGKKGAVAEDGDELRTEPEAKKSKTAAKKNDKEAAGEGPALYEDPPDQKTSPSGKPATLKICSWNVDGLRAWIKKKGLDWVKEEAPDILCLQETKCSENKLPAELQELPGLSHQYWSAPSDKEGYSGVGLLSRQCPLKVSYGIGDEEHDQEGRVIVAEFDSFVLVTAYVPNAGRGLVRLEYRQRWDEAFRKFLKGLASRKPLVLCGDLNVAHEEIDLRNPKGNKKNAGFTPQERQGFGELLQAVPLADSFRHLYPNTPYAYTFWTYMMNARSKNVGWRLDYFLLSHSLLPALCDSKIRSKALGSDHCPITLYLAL
# ATP-dependent DNA helicase Q1 (Homo sapiens), sequence (P46063 whole entry, looked up): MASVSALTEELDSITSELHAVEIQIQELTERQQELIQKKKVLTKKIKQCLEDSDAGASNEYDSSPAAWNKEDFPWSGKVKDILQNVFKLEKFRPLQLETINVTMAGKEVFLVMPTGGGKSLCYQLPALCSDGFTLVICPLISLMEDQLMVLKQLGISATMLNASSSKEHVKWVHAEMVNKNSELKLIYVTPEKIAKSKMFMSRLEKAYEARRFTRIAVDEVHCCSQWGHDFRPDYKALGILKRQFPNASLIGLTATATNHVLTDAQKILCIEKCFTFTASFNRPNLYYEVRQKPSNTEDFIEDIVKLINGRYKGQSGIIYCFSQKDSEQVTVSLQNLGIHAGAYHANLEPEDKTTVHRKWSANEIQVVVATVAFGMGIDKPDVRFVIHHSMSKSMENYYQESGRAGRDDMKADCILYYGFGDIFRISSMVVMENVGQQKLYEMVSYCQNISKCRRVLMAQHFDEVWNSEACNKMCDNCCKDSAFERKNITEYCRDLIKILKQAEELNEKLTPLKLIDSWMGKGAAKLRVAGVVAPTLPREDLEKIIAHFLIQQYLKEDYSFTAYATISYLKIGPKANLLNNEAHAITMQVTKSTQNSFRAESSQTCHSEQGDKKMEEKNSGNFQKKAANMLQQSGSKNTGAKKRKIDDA
# Thyrotropin-releasing hormone receptor (Homo sapiens), sequence (P34981 whole entry, looked up): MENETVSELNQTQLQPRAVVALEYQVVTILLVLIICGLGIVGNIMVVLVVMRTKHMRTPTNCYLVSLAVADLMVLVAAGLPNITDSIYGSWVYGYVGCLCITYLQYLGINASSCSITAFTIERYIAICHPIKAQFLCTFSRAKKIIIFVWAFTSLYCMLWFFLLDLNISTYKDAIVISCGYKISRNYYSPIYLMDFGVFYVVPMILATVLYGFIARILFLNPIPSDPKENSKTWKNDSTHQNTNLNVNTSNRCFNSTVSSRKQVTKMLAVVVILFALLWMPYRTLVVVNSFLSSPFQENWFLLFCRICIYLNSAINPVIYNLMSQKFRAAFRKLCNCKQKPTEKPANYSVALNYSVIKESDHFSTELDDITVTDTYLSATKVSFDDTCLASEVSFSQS
# Transient receptor potential cation channel subfamily V member 1 (Homo sapiens), sequence (Q8NER1 whole entry, looked up): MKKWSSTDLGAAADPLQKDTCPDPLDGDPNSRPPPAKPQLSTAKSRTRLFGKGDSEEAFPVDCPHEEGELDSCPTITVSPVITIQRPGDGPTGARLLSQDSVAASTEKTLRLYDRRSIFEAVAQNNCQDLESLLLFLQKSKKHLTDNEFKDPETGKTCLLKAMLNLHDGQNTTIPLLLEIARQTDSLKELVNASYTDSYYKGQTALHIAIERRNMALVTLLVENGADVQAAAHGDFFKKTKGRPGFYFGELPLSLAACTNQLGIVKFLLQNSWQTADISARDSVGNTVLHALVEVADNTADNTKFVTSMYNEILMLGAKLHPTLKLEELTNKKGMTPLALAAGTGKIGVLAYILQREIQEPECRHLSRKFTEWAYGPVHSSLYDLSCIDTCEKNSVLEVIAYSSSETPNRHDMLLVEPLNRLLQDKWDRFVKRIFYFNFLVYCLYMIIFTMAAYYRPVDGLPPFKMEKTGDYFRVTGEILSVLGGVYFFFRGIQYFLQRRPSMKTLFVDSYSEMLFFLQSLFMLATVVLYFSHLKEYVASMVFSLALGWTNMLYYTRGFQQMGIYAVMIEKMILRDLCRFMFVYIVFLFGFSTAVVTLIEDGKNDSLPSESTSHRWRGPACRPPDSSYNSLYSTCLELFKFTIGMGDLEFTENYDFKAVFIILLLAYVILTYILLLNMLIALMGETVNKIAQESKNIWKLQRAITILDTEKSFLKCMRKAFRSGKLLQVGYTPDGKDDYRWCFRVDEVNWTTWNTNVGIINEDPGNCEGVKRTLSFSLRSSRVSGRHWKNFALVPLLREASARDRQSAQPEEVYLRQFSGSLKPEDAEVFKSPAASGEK
smiles,measurement,setting,value
CN1[C@@H]2CC[C@H]1CC(O[C@@H](c1ccccc1)c1ccc(Cl)cc1)C2 (some centres undefined),activation,[1],-9.36% (inactive)
same,Potency,[2],20 nM (active)
same,Potency,[3],12.6 nM (active)
same,outcome,[4],inactive
same,outcome,[5],inactive
O=C1C2CCN(CC2)C1(CO)CO,Potency,[6],63.1 nM (active)
same,Potency,[7],631 nM (active)
C[C@H](N)Cc1cnc[nH]1,Potency,[2],inactive
same,Potency,[3],inactive
same,outcome,[4],inactive
same,outcome,[5],inactive
NC[C@H](CP(=O)(O)O)c1ccc(Cl)cc1,Potency,[8],inactive
same,Potency,[9],inactive
same,activation,[1],-2.39% (inactive)
same,Potency,[2],inactive
same,Potency,[3],inactive
same,outcome,[4],inactive
same,outcome,[5],inactive
NC(=NCCc1ccc(I)cc1)SCCCc1cnc[nH]1,Potency,[8],794 nM (active)
CC1=C(O)C(=O)[C@H]2O[C@@H]2C1=O,Potency,[7],158 nM (active)
O=C1CC[C@@]2(O)[C@H]3Cc4ccc(O)c5c4[C@@]2(CCN3CC2CC2)[C@@H]1O5,Potency,[3],inactive
same,outcome,[4],inactive
same,outcome,[5],inactive
O=C1NCN(c2ccccc2)C12CCN(C[C@H]1COc3ccccc3O1)CC2,Potency,[7],inactive and 7.94 µM (active)
same,Potency,[2],inactive
same,Potency,[3],inactive
CN1CCN(C(=O)O[C@@H]2c3nccnc3C(=O)N2c2ccc(Cl)cn2)CC1,Potency,[6],inactive
same,Potency,[7],inactive
same,Potency,[10],inactive
same,outcome,[11],inactive
CC[C@]1(C2=NCCN2)Cc2ccccc2O1,Potency,[3],inactive
same,outcome,[5],inactive
C/C(=C\C=C/[C@@H](C)C(=O)O)[C@H]1CN[C@H](C(=O)O)[C@@H]1CC(=O)O,Potency,[7],inactive
Cn1cc(C(=O)C(=O)N[C@H]2CN3CCC2CC3)c2ccccc21,Potency,[6],inactive
c1ccc(CCCCN2CCC(c3ccccc3)CC2)cc1,Potency,[8],inactive
C/C(O)=C(/C#N)C(=O)Nc1cc(Br)ccc1Br,Potency,[6],7940 nM (active)
same,Potency,[9],inactive
same,Potency,[7],inactive
same,Potency,[2],inactive
same,outcome,[4],inactive
same,outcome,[5],inactive
COC(=O)N1CCN(C(=O)Cc2ccc(Cl)c(Cl)c2)[C@H](CN2CCCC2)C1,Potency,[9],inactive
same,Potency,[3],inactive
same,outcome,[4],inactive
same,outcome,[5],inactive
C[C@H](N)Cc1c[nH]c2ccc(O)cc12,activation,[1],-4.29% (inactive)
same,Potency,[2],inactive
same,Potency,[3],inactive
CCOC(=O)c1ncn2c1[C@H]1CCCN1C(=O)c1cc(OC)ccc1-2,Potency,[6],inactive
same,Potency,[8],inactive
same,Potency,[7],inactive
same,Potency,[2],inactive
same,Potency,[3],inactive
same,outcome,[4],inactive
same,outcome,[5],inactive
COC(=O)CN1CN(c2ccccc2)C2(CCN(Cc3ccc4ccccc4c3)CC2)C1=O,Potency,[6],inactive
C[C@@H]1O[C@@H](O[C@H]2C[C@@H](O)[C@]3(CO)[C@@H]4C(CC[C@]3(O)C2)[C@@]2(O)CC[C@H](C3=CC(=O)OC3)[C@@]2(C)C[C@H]4O)[C@H](O)[C@H](O)[C@H]1O (some centres undefined),Potency,[8],inactive
same,Potency,[12],inactive
same,Potency,[13],inactive
same,Potency,[14],inactive
same,Potency,[15],11200 nM (active)
same,outcome,[16],inactive
same,Potency,[17],inactive
same,Potency,[18],100 nM (active)
same,outcome,[19],inactive
same,activation,[20],0.375% (inactive)
CC(C)(c1ccc(OCC2CO2)cc1)c1ccc(OCC2CO2)cc1 (centres undefined),Potency,[8],inactive
COc1ccc(CNC(=O)/C=C\c2ccc3[nH]cc(CCN(C)C)c3c2)cc1,Potency,[6],inactive
same,Potency,[7],inactive
same,Potency,[3],inactive
S=C=Nc1cccc(C2(N3CCCCC3)CCCCC2)c1,Potency,[6],inactive
same,Potency,[7],inactive
CC1OC(=O)C(C(C)C)NC(=O)C(C(C)C)OC(=O)C(C(C)C)NC(=O)C(C)OC(=O)C(C(C)C)NC(=O)C(C(C)C)OC(=O)C(C(C)C)NC(=O)C(C)OC(=O)C(C(C)C)NC(=O)C(C(C)C)OC(=O)C(C(C)C)NC1=O (centres undefined),Potency,[10],inactive
same,outcome,[11],inactive
O=C(Cc1ccc(Cl)c(Cl)c1)N1CCCC[C@H]1CN1CCCC1,Potency,[8],7940 nM (active)
same,Potency,[7],6310 nM (active)
same,outcome,[4],inactive
same,outcome,[5],inactive
C[C@H](N)Cc1c[nH]c2ccc(OCc3cccs3)cc12,Potency,[9],inactive
same,Potency,[3],inactive
same,outcome,[4],inactive
same,outcome,[5],inactive
CC(C)n1cnc2c(C(=O)N[C@H]3CN4CCC3CC4)cc(Cl)cc21,Potency,[6],398 nM (active)
same,Potency,[8],inactive
